The whole screen tested about 420,000 compounds, of which about 540 (0.13%) were called active. What follows is part of a selection rich in actives, with near analogues and random picks from the rest. Values without a mark were called inactive. Cut-off read from the data, not from the text of the source: active = activity change below about -50%; inconclusive = mostly about -30% to -49%; inactive = weaker than that.
Target: Phosphatidylinositol 4-kinase type 2-alpha (Homo sapiens) (UniProt Q9BTU6)
Assay: qHTS for small molecular inhibitors of PI4K2A;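 for activity change, negative = inhibition: -100% = wells without enzyme as full effect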
Details: purified PI4K2A, ADP-Glo luminescence, 1 h; at 76.9 µM, hits give low values
Description: The phosphatidylinositol 4-phosphate (PI4P) is emerging as a key regulator of lipid transfer in ER-membrane contact sites. The four different phosphatidylinositol 4-kinase (PI4K) enzymes generate PI4P in different membrane compartments supporting distinct cellular processes many of which are crucial for the maintenance of cellular integrity but also hijacked by intracellular pathogens. The goal of this screening project is to search for small molecular inhibitors of PI4K2A based on a high throughput screening strategy.The ADP-Glo assay was used as a starting point to develop a miniaturized version for HTS applications. To implement the HTS screen, the PI4K ADP-Glotrade mark Kinase assay (Promega, V9102) was miniaturized for the 1536-well format used at NCGC.
For the robotic screening, the ADP-Glo assay using the ADP-Glotrade mark Kinase Assay kit from Promega was miniaturized and optimized on 1536-well white solid bottom plates (Greiner Bio-one). The substrate, 1.2 mM PI, prepared in the assay buffer (40mM Tris pH7.5, 20mM MgCl2, 1mM EGTA, 0.4% Triton X-100, 0.5mM DTT, 0.5mg/ml BSA) and PI4K2A enzyme, diluted also in the assay buffer to 4ug/mL, were dispensed onto the plates in equal volumes (1microl/well), pinned with 23 nL/well tested compounds or control followed by dispensation of 1microl/well 300microM ATP. The plates were incubated for one hour. Then, 2 µL/well of ADP-Glo reagent was added and incubated for 40 minutes. Next, 4microL/well of Kinase Detection Buffer was added to the plates and incubated for additional 40 minutes. All incubation steps were performed at ambient temperature. The resulting luminescence signal was measured on Viewlux plate reader (PerkinElmer). Adenosine, a partial non-specific inhibitor, was used as a positive control at 100microM final concentration to assess the assay's quality and plate-to-plate reproducibility. We also used "no enzyme" control to gauge the assay's maximal potential inhibition (IC100).

Phosphatidylinositol 4-kinase type 2-alpha (Homo sapiens), sequence (Q9BTU6 whole entry, looked up): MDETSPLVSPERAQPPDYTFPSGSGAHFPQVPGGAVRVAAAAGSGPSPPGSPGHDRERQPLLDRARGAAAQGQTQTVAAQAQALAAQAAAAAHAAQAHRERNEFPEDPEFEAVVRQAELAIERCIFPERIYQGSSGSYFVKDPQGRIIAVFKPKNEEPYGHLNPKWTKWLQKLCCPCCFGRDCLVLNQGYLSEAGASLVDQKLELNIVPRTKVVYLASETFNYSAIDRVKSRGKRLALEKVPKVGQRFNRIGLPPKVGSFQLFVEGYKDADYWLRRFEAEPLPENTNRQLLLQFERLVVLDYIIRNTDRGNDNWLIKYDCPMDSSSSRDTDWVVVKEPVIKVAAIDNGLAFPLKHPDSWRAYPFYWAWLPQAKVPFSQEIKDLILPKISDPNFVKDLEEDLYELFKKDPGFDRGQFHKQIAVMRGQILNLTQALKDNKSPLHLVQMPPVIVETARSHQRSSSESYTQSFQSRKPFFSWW

SMILES | activity change, negative = inhibition
CO[C@]12CC[C@@]3(C[C@@H]1[C@](C)(O)C(C)(C)C)[C@@H]1Cc4ccc(O)c5c4[C@@]3(CCN1CC1CC1)[C@H]2O5 | inactive
CCCOC(=O)c1cncn1C(C)c1ccccc1 (stereo not given) | -0.694%
CCC(=O)c1ccc(OCC(=O)N2CCN(CC(=O)Nc3ccc(C)cc3)CC2)cc1 | -4.83%
C=CCN1C(=O)NC(=O)/C(=C/c2ccc(OCC(=O)Nc3ccc(C)cc3)cc2)C1=O | -53.5% (active)
C=CCN(CC=C)C(=O)Nc1ccc(OCC)cc1 | 7.59%

From PubChem BioAssay AID1346378 (National Center for Advancing Translational Sciences (NCATS), 2018)
